Measured values from PubChem BioAssay (NCI).
This is part of a sample that, as a whole, favours compounds with a hit. Of some 83,000 tested, about 20% had one in any assay.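 96-well plates, one dose, 48 hours. Percent growth reported; active if below 10.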 Values without a mark were called inactive. Active and inactive are the calls of the source.

Key:
Assay in all cases: NCI-60 one-dose screen, 48 h (100 = growth as untreated, 0 = no growth, -100 = all killed)
HCT-15 colon = details: 10 µM unless noted
HT29 colon = details: 10 µM unless noted
SNB-75 CNS = details: 10 µM unless noted
SNB-19 CNS = details: 10 µM unless noted
U251 CNS = details: 10 µM unless noted
PC-3 prostate = details: 10 µM unless noted
SK-MEL-5 melanoma = details: 10 µM unless noted
UACC-62 melanoma = details: 10 µM unless noted
LOX IMVI melanoma = details: 10 µM
SK-MEL-28 melanoma = details: 10 µM unless noted
SK-MEL-2 melanoma = details: 10 µM unless noted
EKVX NSCLC = details: 10 µM unless noted
SN12C renal = details: 10 µM unless noted
UO-31 renal = details: 10 µM unless noted
ACHN renal = details: 10 µM unless noted
CAKI-1 renal = details: 10 µM unless noted
A498 renal = details: 10 µM unless noted
CCRF-CEM leukemia = details: 10 µM unless noted
MOLT-4 leukemia = details: 10 µM unless noted
TK-10 renal = details: 10 µM unless noted

Compound	growth (HCT-15 colon)	growth (HT29 colon)	growth (SNB-75 CNS)	growth (SNB-19 CNS) [%]	growth (U251 CNS)	growth (PC-3 prostate)	growth (SK-MEL-5 melanoma)	growth (UACC-62 melanoma) [%]	growth (LOX IMVI melanoma)	growth (SK-MEL-28 melanoma) [%]	growth (SK-MEL-2 melanoma)	growth (EKVX NSCLC) [%]	growth (SN12C renal)	growth (UO-31 renal)	growth (ACHN renal) [%]	growth (CAKI-1 renal) [%]	growth (A498 renal)	growth (CCRF-CEM leukemia)	growth (MOLT-4 leukemia)	growth (TK-10 renal) [%]
CC(C)c1ccc(C(=O)OC2CCCC2)cc1	95.3%	113%	90.4%	102	109%	89.9%	98.7%	97.7	95%	108	105%	92.6	97.5%	99.6%	99.5	98.8	117%	89.8%	110%	–
COc1ccc2c(c1)c(CC(=O)O)c(C)n2C(=O)c1ccc(Cl)cc1	104%	111%	84.7%	110	90.3%	104%	93.6%	95.5	90.9%	97.3	106%	95.9	97.4%	65.6%	–	88.1	81.9%	89.7%	113%	–
O=C1C=Cc2ccccc2/C1=C/c1nc(-c2ccccc2)oc1O	92.4%	108%	70.8%	102	95%	89.1%	92.4%	93.8	84.8%	106	99.1%	78.7	94.8%	65.5%	–	86.8	113%	110%	96.5%	136
Oc1c(Cl)cc(Cl)cc1C(c1cc(Cl)cc(Cl)c1O)C(Cl)(Cl)Cl	2.87% (active)	7.53% (active)	-7.64% (active)	19.2	4.24% (active)	-7.63% (active)	-38.8% (active)	11.8	0.701% (active)	30.4	-33.9% (active)	–	0.98% (active)	-21.4% (active)	–	–	-26.6% (active)	8.74% (active)	3.86% (active)	13
CC1CC(C)(C)OB(OC(C)CC(C)(C)OB2OC(C)CC(C)(C)O2)O1 (centres undefined)	104%	99.2%	115%	104	94.2%	97.5%	101%	106	93.7%	104	103%	–	101%	90.9%	108	105	118%	104%	99.2%	93.6
Clc1ccc(Cc2nc3ccccc3s2)cc1	88%	118%	83.9%	121	79.4%	63%	96.9%	87.7	74.3%	112	110%	86.5	–	61.2%	98.5	96.3	117%	93.1%	92.6%	119
COc1ccc(/C=C2/C(=O)ON=C2C)cc1	112%	99.2%	106%	106	98.6%	97.6%	103%	90.3	99.4%	106	96%	109	–	99%	118	102	100%	105%	107%	96.5
Clc1ccccc1C(c1ccccc1)(c1ccccc1)n1ccnc1	22.9%	27.4%	44.1%	58.4	42%	19.6%	-87% (active)	40.8	36%	55.5	48.3%	25.9	48.2%	12.1%	32.7	20.6	58.7%	21.5%	17.3%	–
